# Compound activity as filed in PubChem BioAssay.
# MARV entry inh – blocks Marburg virus binding to or entry into cells. Marburg virus pseudotyped entry inhibition, cell reporter. Potency, µM (titrated, usually from 37.8 µM), hits mostly inhibitors. 300,000 tested, 1.8% active. AID 540276; calls by dose curve; tested in HEK293 cells
# FMDV antiviral – blocks foot and mouth disease virus; FMDV antiviral cell-based qHTS; Potency, µM (titrated, usually from 57.9 µM), most hits filed as inhibitors; 410,000 tested, 1.2% active; calls by dose curve; tested in HEK293T cells; further: read-out not given here; nearly all actives have a fitted effect of over 45% in size
# Vaccinia Venus – vaccinia inhibition (Venus reporter); 330,000 tested, 0.46% active; AID 720580; Potency, µM (doses to about 36.5 µM), most hits filed as inhibitors; Vaccinia virus Venus reporter expression, fluorescence; calls by dose curve; tested in A549 cells; further: nearly all actives have a fitted effect of over 30% in size
# HCMV antiviral – blocks human cytomegalovirus replication; HFF cells, HCMV-luciferase reporter, 72 h; hits give low values; activity change, negative = inhibition, % at 57.5 µM; 410,000 tested, 4.5% active; AID 1259415; in the data active means activity change below about -60%; inconclusive means no clear call, values can overlap the other calls; inactive means above about -39%
#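 Two-dose cell screen: HFF monolayers treated with compounds and infected with luciferase-expressing HCMV at 1 PFU/cell, 72 h at 37C, then lysed for luciferase measurement.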
# Vaccinia mCherry – inhibitors of vaccinia virus infection (mCherry reporter signal); Potency, µM (highest dose often 36.5 µM), hits mostly inhibitors; 310,000 tested, 0.63% active; Vaccinia virus mCherry reporter infection, fluorescence; AID 720579; calls by dose curve; tested in A549 cells; further: nearly all actives have a fitted effect of over 35% in size
# LASV entry inh – blocks Lassa virus binding to or entry into cells; 300,000 tested, 1.2% active; Lassa virus pseudotype entry inhibition, cell reporter; Potency, µM (series often up to 37.9 µM), actives largely listed as inhibitors; calls by dose curve; tested in HEK293 cells; further: nearly all actives have a fitted effect of over 50% in size
# Hits are given with their value; n = inactive; u = inconclusive; x = no result given; ! = not confirmed by another sample; [ ] = another dose, or the depositor's remark. Rows were chosen to be rich in hits. Some 6.5% of all compounds tested hit in one or more screens of this group.
SMILES,MARV entry inh,FMDV antiviral,Vaccinia Venus,HCMV antiviral,Vaccinia mCherry,LASV entry inh
CCN(CC)S(=O)(=O)c1ccc(C)c(NC(=S)N2CCN(Cc3ccc4c(c3)OCO4)CC2)c1,u,20µM,n,-99,n,u
COc1cccc(C(=O)/C=C/Nc2cccc(O)c2)c1,u,13µM,x,n,x,2.9µM
c1ccc(-c2nn3c(Cn4nnc5ccccc54)nnc3s2)nc1,n,n,x,n,x,n
CCCCCCC[C@@H](C/C=C/CCC(=O)N(C)C/C(=C/Cl)C/C(=C\C(=O)N1C[C@H](O)CC1=O)OC)OC,x,32µM,u,n,n,x
COc1ccc(C(=O)/C=C/c2ccccc2)c(OC)c1,x,n,u,-68,u,x
O=C(NCc1ccccc1)c1ccc(CSc2nc3cccnc3n2Cc2cccc(F)c2)cc1,x,n,n,-67,n,u
CCOC(=O)c1ccc(N2C(=O)c3n[nH]c(-c4ccco4)c3C2c2cccc([N+](=O)[O-])c2)cc1 (centres undefined),5µM,35µM,u,n,u,u
COC(=O)[C@@H]1CCCN1Cc1ccc2c(c1)CN(Cc1cccn1-c1ccccn1)CCO2,x,n,n,x,n,x
C/C(=N/NS(=O)(=O)c1ccc(C(C)C)cc1)c1ccncc1,x,n,x,n,x,x
Cc1ccc2c(c1)sc1nc(-c3cc4ccccc4oc3=O)cn12,x,0.32µM,n,-79,n,n
Cc1sc(NC(=O)c2ccco2)nc1-c1ccc2c(c1)CC(C)N2C(=O)C1CC1 (centres undefined),10.3µM,14.1µM,x,-96.9,x,9.2µM
COC(=O)[C@H](COC(C)(C)C)NC(=O)O[C@H]1C(=O)c2ccc(OC)cc2O[C@@H]1c1ccc2c(c1)OCO2,n,x,x,x,x,x
Cn1c(SCC(=O)NCc2ccccc2)nc2ccccc21,n,n,n,-100,n,n
O=C(CSC1=NNC(c2ccccn2)S1)Nc1cccc(Cl)c1 (centres undefined),u,n,u,-77.9,u,n
COc1cc(-c2cnc3ccccc3c2)cc2c1OCCN(C(=O)Cn1nccc1C)C2,x,n,n,x,n,x
O=c1oc2ccccc2cc1-c1ccccc1,x,n,x,n,x,x
CCc1ccc(CCC(=O)Nc2sc3c(c2C#N)CCCC3)o1,2.3µM,n,x,-75,x,u
CN(Cc1cnc2nc(N)nc(N)c2n1)c1ccc(C(=O)NC(CCC(=O)O)C(=O)O)c2ccccc12 (centres undefined),u,n,u,-101.2,3.16µM,u
Cc1nc2ccccc2c(=O)n1-c1cc(F)ccc1F,u,n,n,n,n,n
Cn1c(=O)c2c(nc(CN3CCN(Cc4ccccc4)CC3)n2Cc2ccc(Cl)cc2)n(C)c1=O,n,n,u,-103,n,x
O=C(Nc1nc2ccccc2[nH]1)c1ccccc1,u,n,n,n,x,u
O=C(Nc1nc(-c2ccc(Br)cc2)ns1)c1ccccc1F,u,n,n,n,n,n
O=C(Nc1ccc(Cl)cc1)c1csc(C(O)c2cccc(OC(F)(F)F)c2)n1 (centres undefined),x,x,x,n,x,x
COc1ccc(N2C(=O)/C(=C/c3ccc(C)o3)C(=O)NC2=S)cc1,x,u,x,n,x,x
CC1CCN(S(=O)(=O)c2ccc3c(c2)oc(=O)n3CC(=O)NCc2ccc(F)cc2)CC1,u,n,u,-97.0,n,n
SMILES,MARV entry inh,FMDV antiviral,Vaccinia Venus,HCMV antiviral,Vaccinia mCherry,LASV entry inh
CN(C)Cc1c(O)ccc2c1O/C(=C\C=C\c1ccccc1)C2=O,x,n,n,-65,n,x
CCc1nc(Nc2ccc3c(c2)OCO3)c2oc3ccccc3c2n1,u,u,n,n,u,n
COc1ccc2[nH]c3c(c2c1)[C@@H]1CCN2C(=O)CCC[C@H](C3)[C@H]12,x,n,n,-61,n,x
O=C(Nc1cccc(C(=O)OCc2cc(=O)n3c4c(sc3n2)CCCC4)c1)c1ccccc1,x,n,n,n,n,n
CCOc1ccc(N(CC(=O)Nc2ccc3c(c2)OCCO3)S(=O)(=O)c2c(C)noc2C)cc1,n,n,n,n,n,x
O=C1c2cccc(OCC(=O)N3CCCc4ccccc43)c2CCN1Cc1cccnc1,u,28µM,n,-61,u,u
Cc1cccc2sc(NC(=O)CN(C)S(=O)(=O)c3cccs3)nc12,n,40µM,u,n,x,n
Oc1cc(O)cc(/C=C/c2ccc(O)c(O)c2)c1,u,u,n,n,n,4.1µM
Cc1ccc(-n2c(=O)c3cccnc3n2CC(=O)Nc2cccc(C)c2C)cc1,x,n,n,-63,n,n
CCN(CC)CCCNC(=O)CCCn1ncn2c(cc3occc32)c1=O,n,n,n,n,n,x
COC1=C(C(=O)c2ccccc2)C(=O)[C@@]2(CC=C(C)C)CC(C#N)C[C@@]1(CC=C(C)C)C2=O (some centres undefined),n,x,x,x,x,n
Cn1cc([N+](=O)[O-])c(C(=O)Nc2cc(Oc3cccnc3)cc([N+](=O)[O-])c2)n1,n,u,n,-106,n,n
c1ccc(Nc2ncnc3ccc(-c4cccnc4)cc23)cc1,x,n,n,x,n,x
CC(=O)c1cccc(NC(=S)N2CCN(CCN3C(=O)c4cccc5cccc(c45)C3=O)CC2)c1,u,n,n,-79,n,n
Clc1ccc(-c2noc3ncnc(NCCc4ccccc4)c23)cc1,x,n,n,u,n,4µM
CCC(=NCC1CCCO1)c1c(O)n(Cc2ccccc2)c(=O)[nH]c1=O (centres undefined),n,u,x,n,x,1.6µM
CCOC(=O)c1ccc(N2C(=O)c3[nH]nc(-c4ccc(OCC)cc4)c3C2c2ccc(OC)cc2OC)cc1 (centres undefined),u,n,n,n,n,u
O=C(c1ccccn1)N(CCO)C(c1ccccc1)c1nc2ccccc2[nH]1 (centres undefined),x,x,x,n,x,x
COc1cc2c(c(OC)c1OC)CC(c1ccccc1)=C(c1ccccc1)CC2NC(=O)C(F)(F)F (centres undefined),n,x,x,x,x,u
COc1ccc(CNC(=O)CSCc2cnn(-c3ccccc3)c2-n2cccc2)cc1OC,u,16µM,u,-80,u,u
COCCn1nnnc1C(c1cccs1)N1CCN(c2cc(C)ccc2C)CC1 (centres undefined),16µM!,x,n,n,n,u
O=[N+]([O-])c1ccc2oc(-c3ccccc3)nc2c1,n,n,n,n,n,x
COC(=O)N[C@@H](/C=C/c1ccccc1)C[N+](=O)[O-],n,x,x,x,x,x
N#C/C(=C(/O)COC(=O)CCCNC(=O)c1ccc(Cl)cc1)c1nc2ccccc2[nH]1,u,u,n,-93,n,u
Cc1csc(=Nc2c(C)n(C)n(-c3ccccc3)c2=O)n1Cc1ccccc1,n,n,n,n,n,n
Cc1cccc(N(CC(=O)NCCc2ccccc2)S(=O)(=O)c2ccccc2)c1C,n,n,n,n,n,u
FC(F)(F)c1cccc(N2CCN(c3ncnc4c3nc3n4CCCC3)CC2)c1,x,20µM,n[7.34 µM],-73,n[7.34 µM],n
CCN1C[C@@H]2[C@@H]3C(=O)N(Cc4ccccc4)C(=O)[C@@H]3[C@](CC)(C1=O)N2C(=O)c1ccc(Cl)cc1,x,x,x,n,x,x
